Assay results as given in PubChem BioAssay (NCI).
Values joined by “and” are separate entries in the source; they are usually repeats but may differ in a detail not shown here. Identical values can stand only once. This is part of a sample that, as a whole, favours compounds with a hit. Of some 83,000 tested, about 20% had one in any assay.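 Cells were grown in 96-well plates and exposed to the test compound at a single concentration for 48 hours; results are reported as percent growth, with values below 10 considered active.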 Active and inactive are the calls of the source. Where a SMILES comes first, the peptide text is derived from it.

These compounds were tested on IGROV1 ovarian (assay: NCI-60 one-dose screen, 48 h (100 = growth as untreated, 0 = no growth, -100 = all killed)). Settings: 10 µM unless noted.
Method: Growth inhibition of the IGROV1 human tumor cell line is measured as a screen for anti-cancer activity. Cells are grown in 96 well plates and exposed to the test compound for 48 hours. Compounds are tested at a single concentration, which is 10^-5 M for most compounds. The reported endpoint is percent growth (GI% or GIPRCNT), where numbers from 0 - 100% represent growth inhibition, and numbers from -100% - 0 represent cell death. For example, a value of 40 represents 60% growth inhibition. A value of 0 means no net growth occurred over the course of the experiment. A value of -40 indicates 40% of cells at the beginning of the experiment died by the end of the experiment. A value of -100 means all cells are dead at the end of the experiment.
NCI-60 Human Tumor Cell Lines Screen was performed using the standard one-dose NCI protocol, which is described in more detail at https://dtp.cancer.gov/discovery_development/nci-60/default.htm.
Compounds with GIPRCNT values below 10 were considered active. Activity score was based on GIPRCNT using the following formula: […]
Score is 0 for GIPRCNT values of 100 or above, 50 for GIPRCNT values of 0, and 100 for GIPRCNT values of -100.

Structure (SMILES)	growth
CC(=O)NCC(=O)c1ccc([N+](=O)[O-])cc1	107% (inactive)
c1ccc2c(c1)OC1OC2Oc2ccccc21	97% (inactive)
O=C(O)/C=C\C(=O)Nc1cccc2ccccc12	74.9% (inactive) and 129% (inactive)
Cl	120% (inactive)
Cc1cc(-c2cc(C)c(O)c(C)c2)cc(C)c1O	100% (inactive)
ClCCOCCOc1ccc(C2CCCCC2)cc1	117% (inactive)
CN(C)CC1CCCCCC(CN(C)C)C1=O (stereo not given)	34.2% (inactive)
COc1ccc(C(=O)CC(c2ccccc2)C(C#N)c2ccccc2)cc1 (stereo not given)	102% (inactive)
O=C1OC(c2ccccc2)=N/C1=C\c1ccccc1	99.1% (inactive)
CCCCCCCCCCCCCCCCC(C(=O)O)C(O)(CC(=O)O)C(=O)O (stereo not given)	109% (inactive) and -21.4% (active)
O=c1[nH]cnc2c1ncn2C1OC(CO)C(O)C1O (stereo not given)	118% (inactive) and 133% (inactive) and 64.6% (inactive)
CC1CCC(C(C)C)C(NNC(N)=O)C1 (stereo not given)	110% (inactive)
CC1(C)COC(=S)N1	95.8% (inactive)
Brc1ccc(SSc2ccc(Br)cc2)cc1	29.3% (inactive)
COc1ccc(N/C=C/C2=[N+](C)c3ccccc3C2(C)C)c(OC)c1	106% (inactive)
O=C(Cc1ccccc1)c1ccc(O)c(Cl)c1	60.4% (inactive)
CC(C)NCC(O)c1ccc(O)c(O)c1 (stereo not given)	96.4% (inactive) and 101% (inactive)
Cc1cc2ccccc2cn1	144% (inactive)
O=[N+]([O-])c1cccc(SSc2cccc([N+](=O)[O-])c2)c1	109% (inactive)
NC(Cc1ccccc1)C(=O)NC(Cc1ccccc1)C(=O)O (stereo not drawn) (H-Phe-Phe-OH; configuration not given here)	99.7% (inactive) and 103% (inactive)

Structure (SMILES)	growth
CCc1cc(C)cc(O)c1	92% (inactive)
CCCCCCCCCCNC(=O)CI	-67.4% (active)
O=C(/C=C/c1ccccc1)c1ccccc1	84.7% (inactive)
CC(C)NC(=O)N/C=C(\C#N)C(N)=O	102% (inactive)
O=CN1CCCCC1	124% (inactive)
O=C1OC(C(O)C(O)CO)C(O)=C1O (stereo not given)	111% (inactive)
O=C1c2c(O)ccc(O)c2C(=O)c2c(NCCNCCO)ccc(NCCNCCO)c21	-10.4% (active) and -56.7% (active)
CC[C@H](CC[C@@H](C)[C@H]1CC[C@H]2[C@@H]3CC=C4C[C@@H](O)CC[C@]4(C)[C@H]3CC[C@]12C)C(C)C	111% (inactive)
NC(Cc1c[nH]c2ccccc12)C(=O)O (stereo not given)	105% (inactive) and 120% (inactive)
O=c1n(CC2CO2)c(=O)n(CC2CO2)c(=O)n1CC1CO1 (stereo not given)	52.3% (inactive)
OC1COC(OCc2ccccc2)C(O)C1O (stereo not given)	92.4% (inactive)
NN1CCOC(c2ccccc2)C1 (stereo not given)	122% (inactive)
NC1CCC(C(=O)O)CC1 (stereo not given)	115% (inactive) and 111% (inactive)
NC(=O)NCCCC(N)C(=O)O (stereo not given)	91.5% (inactive)
CC1CCC2(C(=O)O)CCC3(C)C(=CCC4C5(C)CCC(O)C(C)(C)C5CCC43C)C2C1C (stereo not given)	96.7% (inactive) and 105% (inactive)
N#CC(C#N)N=Nc1ccc(Cl)cc1	69.4% (inactive)
CN(C)c1ccc(/C=C\C(=O)c2ccccc2)cc1	80.5% (inactive) and 91.3% (inactive) and 80.3% (inactive)
c1ccc(-c2nc3ccccc3s2)cc1	75.4% (inactive)
C#CCOC(=O)Nc1ccccc1	109% (inactive)
CC(=O)OCC1OC(OC(C)=O)C(OC(C)=O)C(OC(C)=O)C1OC(C)=O (stereo not given)	108% (inactive) and 105% (inactive)
